Source: PubChem BioAssay
An excerpt weighted towards active compounds, which were near 3.7% of everything screened.
Anthrax LF inh2 = inhibitors of Bacillus anthracis lethal factor protease. multiplex microsphere protease cleavage assay, LF. inhibition, % at 10 µM. P15917. AID 588501. 0.12% of 360,000 active
Target sequence (P15917 whole entry, looked up): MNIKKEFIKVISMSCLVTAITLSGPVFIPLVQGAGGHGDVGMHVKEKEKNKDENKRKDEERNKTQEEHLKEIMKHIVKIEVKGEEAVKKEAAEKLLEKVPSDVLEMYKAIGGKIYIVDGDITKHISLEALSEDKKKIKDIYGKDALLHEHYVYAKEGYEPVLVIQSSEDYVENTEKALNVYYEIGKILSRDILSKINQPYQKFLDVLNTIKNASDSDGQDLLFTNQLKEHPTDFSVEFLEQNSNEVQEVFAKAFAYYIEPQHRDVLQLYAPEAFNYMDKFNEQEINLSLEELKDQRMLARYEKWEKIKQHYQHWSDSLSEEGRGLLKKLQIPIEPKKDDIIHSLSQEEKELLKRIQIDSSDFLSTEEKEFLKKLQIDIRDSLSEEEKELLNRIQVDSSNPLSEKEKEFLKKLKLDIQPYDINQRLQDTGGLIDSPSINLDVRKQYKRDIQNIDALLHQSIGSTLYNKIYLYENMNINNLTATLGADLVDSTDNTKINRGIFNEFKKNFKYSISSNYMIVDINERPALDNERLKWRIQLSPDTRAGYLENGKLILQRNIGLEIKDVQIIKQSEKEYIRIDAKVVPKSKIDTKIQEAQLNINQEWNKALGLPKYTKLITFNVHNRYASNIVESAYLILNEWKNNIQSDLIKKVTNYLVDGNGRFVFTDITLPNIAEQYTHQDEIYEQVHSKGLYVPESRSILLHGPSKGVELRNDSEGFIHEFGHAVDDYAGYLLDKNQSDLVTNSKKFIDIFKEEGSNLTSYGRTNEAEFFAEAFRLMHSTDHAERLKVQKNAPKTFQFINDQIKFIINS
Autofluor counter = flagged as autofluorescent in microsphere protease counterscreen; compound autofluorescence counterscreen, microsphere flow cytometry; active compounds read high; 3.1% of 360,000 active; fluorescence intensity (no concentration beside the values); in the data active = fluorescence intensity above about 16000; inconclusive = no clear call, values can overlap the other calls
BJeLR viability = kills HRASV12-expressing BJeLR cells; 0.17% of 300,000 active; inhibition, % (test concentration not listed); BJeLR (HRASV12) viability, CellTiter-Glo ATP luminescence, 48 h; AID 1554; in the data active = inhibition above about 50%; inconclusive = no clear call, values can overlap the other calls
BoNT-A LC inh2 = BoNT A light chain protease inhibition. multiplex microsphere protease substrate cleavage, flow cytometry. inhibition, % at 10 µM. 0.17% of 360,000 active. AID 588499
BoNT-F LC inh = inhibitors of Botulinum neurotoxin F light chain protease; Multiplex microsphere protease cleavage assay, flow cytometry; inhibition, % at 10 µM; 0.22% of 360,000 active; AID 588497; in the data active = inhibition above about 35%, passing the limit was not always enough; inconclusive = no clear call, values can overlap the other calls
Vc quorum ag = quorum light induction in luxS cqsA deficient V. cholerae; 0.16% of 350,000 active; V. cholerae BH1578 lux reporter, luminescence, 6 h; activation, % at 18.7 µM; AID 588436; in the data active = activation mostly above about 9.7%, no sharp cut-off; inconclusive = no clear call, values can overlap the other calls; inactive = mostly below about 3.7%
Each line names hits and unclear results; the compound was inactive in the other large screens. Cut-off read from the data, not from the text of the source, unless noted: active = inhibition above about 30%; inconclusive = no clear call, values can overlap the other calls; inactive = below that.

Cc1nn(Cc2ccccc2)c(C)c1NC(=O)c1cc(-c2cccs2)on1	Autofluor counter 16449
CN(Cc1ccccc1)C(=O)CN1C(=O)C2C3C=CC(C3)C2C1=O (stereo not given)	Autofluor counter 21276
COCCOC(=O)C1=C(C)Nc2ncnn2C1c1ccccc1 (stereo not given)	none
COc1ccc(CN2C[C@@H](CO)O[C@@H](n3cnc4c(NCCN(C)C)ncnc43)C2)cc1	none (no result: BJeLR viability)
Cc1ccc(OCC(=O)NNC(=O)CCC(=O)NCc2ccccc2)cc1	Autofluor counter 22071
NC(=O)c1[nH]cnc1N=NN(CCO)Cc1ccccc1	none (no result: BJeLR viability)
O=C(CCc1ccc(S(=O)(=O)N2CCOCC2)cc1)NCCc1ccccn1	Autofluor counter 21908, BoNT-A LC inh2 inconclusive
CC1(C)CC(=O)C=C(NCc2ccc(C(=O)O)cc2)C1	Autofluor counter inconclusive
COc1ccc(S(=O)(=O)N2CCCC(C(=O)NCc3ccc(F)cc3)C2)cc1 (stereo not given)	none
COc1ccc(CCNC(=O)CC2Nc3cc(C)c(C)cc3NC2=O)cc1OC (stereo not given)	none
Cc1c(CC(=O)NCC(=O)NCC(=O)N[C@@H](Cc2ccccc2)C(=O)O)c(=O)oc2c(C)c(O)ccc12	none (no result: BJeLR viability)
CC1=C(C(=O)OCc2ccccc2)C(c2ccc(C)cc2)NC(=O)N1 (stereo not given)	none (no result: BJeLR viability)
O=C(Nc1ccc2c(c1)OCCO2)C1c2ccccc2OCC(=O)N1Cc1ccco1 (stereo not given)	none (no result: BJeLR viability, Vc quorum ag)
CC1CN(c2cc3nccnc3cc2F)CC(C)O1 (stereo not given)	Autofluor counter 16271, BoNT-A LC inh2 inconclusive
CCOC(=O)/C(=C\C=C1/Sc2cc(OCC)c(OCC)cc2N1CC)C(C)=O	Autofluor counter 33036, BoNT-F LC inh 48.9
CCOc1cc(/C=C2\COc3ccccc3C2=O)cc(Br)c1OCC(=O)N(C)C	BJeLR viability 65.3
CC(=O)CSc1ncnc2nc[nH]c12	none (no result: Vc quorum ag)
O=C(CCn1c(=S)[nH]c2ccccc2c1=O)NCC1CCCO1 (stereo not given)	Autofluor counter 21058
Cc1ccc(CN(C(=O)c2csnn2)C(C(=O)NC2CCCC2)c2ccco2)cc1 (stereo not given)	none
COc1ccccc1C(=O)NCCn1cc(SCC(=O)Nc2cc(C)on2)c2ccccc21	Autofluor counter 16999, BoNT-A LC inh2 inconclusive
CCn1c(O)c(C=Nc2ccc(N3CCOCC3)cc2)c(=O)n(CC)c1=S	none
O=C(NC1CCCC1)c1cnn2c(C(F)(F)F)cc(-c3ccco3)nc12	Autofluor counter 20185
Cn1c(NCc2ccccc2F)nc2cc(-c3cccc(C(F)(F)F)c3)sc2c1=O	none (no result: BJeLR viability)
Nc1ncnc2c1ncn2[C@@H]1O[C@H](CNC(=O)[C@@H]2CCCN2S(=O)(=O)c2ccc(F)cc2)[C@@H](O)[C@H]1O	none (no result: BJeLR viability)
COc1ccccc1-n1c(SCC(=O)Nc2ccccc2F)nc2[nH]ncc2c1=O	Autofluor counter 16242, BoNT-A LC inh2 inconclusive
CC(C)OC(=O)c1c(NC(=O)CCn2nnc3ccccc32)sc2c1CCCC2	Autofluor counter 20341, BoNT-A LC inh2 inconclusive
Cc1nc2c(C(=O)NCc3cccs3)cnn2c(C)c1Cc1ccccc1	none (no result: Anthrax LF inh2, Autofluor counter, BoNT-A LC inh2, BoNT-F LC inh, Vc quorum ag)
O=C(NCc1ccccc1)C(c1cccs1)N(C(=O)c1csnn1)C1CC1 (stereo not given)	Autofluor counter 21285
COc1ccc(CNC(=O)/C=C/c2cc([N+](=O)[O-])ccc2OC(F)F)cc1OC	Autofluor counter 18771, BoNT-A LC inh2 inconclusive
CCOc1ccccc1OCc1nn2c(COc3ccccc3)nnc2s1	Autofluor counter 16185
Cn1c(=O)c2[nH]c(C=Cc3ccc4c(c3)OCO4)nc2n(C)c1=O	none (no result: BJeLR viability)
NS(=O)(=O)c1ccc(-c2ccc(/C=C3\SC(=S)N(C4CCS(=O)(=O)C4)C3=O)o2)cc1 (stereo not given)	Anthrax LF inh2 45.7, BoNT-A LC inh2 65.1
C=CCn1cnc2c(c1=O)c1nc3ccccc3nc1n2/N=C/c1ccccn1	Autofluor counter 20073 (no result: BJeLR viability)
CC1CCCCN1c1cc(C#N)c(C#N)cc1[N+](=O)[O-] (stereo not given)	none
CCn1c(O)c(C=Nc2ccc(N3CCOCC3)c(Br)c2)c(=O)n(CC)c1=S	Autofluor counter 19239
O=c1ccc2c(ccc3ncccc32)o1	none (no result: BJeLR viability)
COc1nc(NCc2cccnc2)nc(OC)n1	Autofluor counter 16316, BoNT-A LC inh2 inconclusive
CC1(C)COC2(OC1)C(=O)N(CN1CCOCC1)c1ccccc12	none
